Compounds without any hit were thinned out: in the full panel of roughly 79,000, 15% have a hit. Activity calls are given as the source filed them. Cut-off read from the data, not from the text of the source: active = growth inhibition above about 70%; inactive = the rest.
Tests used:
[1] = NCI Yeast Anticancer Drug Screen. Data for the rad50 strain (AID 155);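 note: 0% = growth of vehicle-only cultures of the same strain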; conditions: S. cerevisiae rad50 strain growth inhibition, hits give high values
Outline: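 Genetically altered yeast (DNA repair pathway); compound treatment; growth inhibition vs vehicle ctrl.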

[2] = NCI Yeast Anticancer Drug Screen. Data for the mec2-1 strain (AID 157); conditions: S. cerevisiae mec2-1 strain, hits give high values
Outline: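 Cells of the genetically defined mec2-1 yeast strain are incubated with test compound. Inhibition of growth is calculated against vehicle-treated controls.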

[3] = NCI Yeast Anticancer Drug Screen. Data for the sgs1 mgt1 strain (AID 161);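 note: 0% = growth of cultures given vehicle only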; conditions: S. cerevisiae sgs1 mgt1 strain, hits give high values
Outline: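 Test agents were incubated with a DNA-repair-mutant yeast strain. Growth was then read and compared against vehicle-treated controls.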

[4] = NCI Yeast Anticancer Drug Screen. Data for the bub3 strain (AID 167); conditions: S. cerevisiae bub3 mutant strain, hits give high values
Outline: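 Yeast carrying a defined mutation is treated with each compound, and growth is compared with that of vehicle-exposed cells to give inhibition.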

[5] = NCI Yeast Anticancer Drug Screen. Data for the mlh1 rad18 strain (AID 175); conditions: S. cerevisiae mlh1 rad18 strain growth inhibition, hits give high values
Outline: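 Compound-treated yeast growth, normalised to vehicle controls. Strain bears defined DNA repair mutations.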

[6] = NCI Yeast Anticancer Drug Screen. Data for the cln2 rad14 strain (AID 165);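 note: 0% = growth equal to vehicle treated cultures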; conditions: S. cerevisiae cln2 rad14 strain, hits give high values
Outline: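 The screen exposed genetically defined yeast (cln2 rad14) to test compounds and scored growth inhibition relative to vehicle-treated controls.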

[7] = at 5.0 µM (retest, dose inferred, filed as 0.5)
[8] = at 50.0 µM (retest, dose inferred, filed as 5.0)

Measured: growth inhibition

O=C1C(=O)c2cc([N+](=O)[O-])ccc2-c2ccccc21
active: [1]; [8] 97% | [1]; at 50.0 µM 98.7% | [2]; [8] 97% | [2]; at 50.0 µM 95.8% | [3]; [8] 95% | [3]; at 50.0 µM 96.2% | [4]; [8] 89% | [4]; at 50.0 µM 98.1% | [5]; [8] 97% | [5]; at 50.0 µM 97.8%
inactive: [1]; [7] 45% | [2]; [7] 34% | [3]; [7] 32% | [4]; [7] 43% | [5]; [7] 54%

Cc1cc(C)c([I+]c2c(C)cc(C)cc2C)c(C)c1
inactive: [1]; [7] 10% | [1]; at 50.0 µM 57.8% | [2]; [7] 20% | [3]; [7] 9% | [3]; at 50.0 µM 60.6% | [6]; [7] 16% | [6]; at 50.0 µM 56.6% | [5]; [7] 16%
active: [1]; [8] 95% | [2]; [8] 97% | [2]; at 50.0 µM 73.4% | [3]; [8] 95% | [6]; [8] 97% | [5]; [8] 72% | [5]; at 50.0 µM 71%

OC(c1cc(-c2ccc(Cl)cc2)nc2c(Cl)cccc12)C1CCCCN1 (stereo not drawn)
active: [1]; [7] 73% | [1]; [8] 93% | [1]; at 50.0 µM 99.8% | [2]; at 50.0 µM 99.8% | [3]; [7] 93% | [3]; [8] 100% | [3]; at 50.0 µM 99.9% | [6]; at 50.0 µM 99% | [4]; [8] 93% | [4]; at 50.0 µM 99.5% | [5]; [8] 88% | [5]; at 50.0 µM 99.5%
inactive: [2]; [7] 26% | [2]; [8] 55% | [6]; [7] 20% | [6]; [8] 66% | [4]; [7] 28% | [5]; [7] 69%

CCN1/C(=C/C(C)=C/c2sc3ccc4ccccc4c3[n+]2CC)Sc2ccc3ccccc3c21
inactive: [1]; [7] 28% | [1]; [8] 30% | [2]; [7] 30% | [2]; [8] 36% | [3]; [7] -7% | [3]; [8] 42% | [4]; [7] 43% | [4]; [8] 10% | [5]; [7] 41% | [5]; [8] 35% | [5]; at 50.0 µM 69.9%
active: [1]; at 50.0 µM 79.8% | [2]; at 50.0 µM 82% | [3]; at 50.0 µM 81.7% | [4]; at 50.0 µM 73.2%

O=C(NNc1ccccc1)OCc1ccccc1
active: [1]; [8] 79% | [2]; [8] 86% | [3]; [8] 95% | [6]; [8] 97% | [4]; [8] 94% | [5]; [8] 84%
inactive: [1]; [7] 41% | [1]; at 50.0 µM 55% | [2]; [7] 43% | [2]; at 50.0 µM 20.5% | [3]; [7] 42% | [6]; [7] 55% | [4]; [7] 50% | [5]; [7] 29% | [5]; at 50.0 µM 32.5%

O=C1C=CC(=O)N1C1CCCCCCCCCCC1
active: [1]; at 50.0 µM 83.5% | [2]; at 50.0 µM 86% | [3]; [8] 98% | [6]; [8] 98% | [4]; [7] 71% | [4]; [8] 97% | [5]; at 50.0 µM 79.4%
inactive: [1]; [7] 32% | [1]; [8] 66% | [2]; [7] 46% | [2]; [8] 58% | [3]; [7] 44% | [6]; [7] 56% | [5]; [7] 30% | [5]; [8] 61%

Cc1ccc2cccc(OC(=O)Nc3cccc(C(F)(F)F)c3)c2n1
active: [1]; [8] 95% | [1]; at 50.0 µM 91.4% | [2]; [8] 98% | [2]; at 50.0 µM 89.9% | [3]; [8] 100% | [3]; at 50.0 µM 91.1% | [6]; [8] 98% | [6]; at 50.0 µM 91% | [5]; [8] 98% | [5]; at 50.0 µM 92.5%
inactive: [1]; [7] 50% | [2]; [7] 39% | [3]; [7] 50% | [6]; [7] 38% | [5]; [7] 50%

Cc1nnc(N/N=C/c2ccc([N+](=O)[O-])o2)[nH]c1=O
active: [3]; [8] 75% | [4]; at 50.0 µM 81% | [5]; [8] 80% | [5]; at 50.0 µM 71%
inactive: [1]; [7] -5% | [1]; [8] 36% | [1]; at 50.0 µM 59.1% | [2]; [7] 6% | [2]; [8] 68% | [2]; at 50.0 µM 65.2% | [3]; [7] -2% | [3]; at 50.0 µM 47.5% | [4]; [7] -9% | [4]; [8] 62% | [5]; [7] 8%

c1ccc(-c2nc(N=C3N=c4ccccc4=N3)[nH]c2-c2ccccn2)nc1
active: [1]; [8] 96% | [1]; at 50.0 µM 75.1% | [2]; [8] 97% | [2]; at 50.0 µM 77.8% | [3]; [8] 84% | [6]; [8] 93% | [4]; [8] 80% | [5]; [8] 98% | [5]; at 50.0 µM 75.5%
inactive: [1]; [7] 59% | [2]; [7] 54% | [3]; [7] 36% | [6]; [7] 49% | [4]; [7] 58% | [5]; [7] 49%

C[C@@H]1CCC([C@@H](C)[C@H]2CC[C@H]3[C@@H]4CC[C@H]5C[C@@H](O)CC[C@]5(C)[C@H]4CC[C@]23C)=NC1
active: [1]; [7] 73% | [1]; [8] 98% | [1]; at 50.0 µM 87.5% | [2]; [8] 98% | [2]; at 50.0 µM 89% | [3]; [7] 90% | [3]; [8] 99% | [3]; at 50.0 µM 91.6% | [4]; [7] 84% | [4]; [8] 98% | [4]; at 50.0 µM 88.5% | [5]; [7] 95% | [5]; [8] 98% | [5]; at 50.0 µM 89%
inactive: [2]; [7] 60%

CC(C)(C)c1ccc(CCO)cc1
inactive: [1]; [7] -10% | [1]; [8] 7% | [1]; at 50.0 µM 33.5% | [2]; [7] -2% | [2]; [8] -4% | [2]; at 50.0 µM 5.35% | [3]; [7] -3% | [3]; [8] -5% | [3]; at 50.0 µM 12.2% | [4]; [7] 0% | [4]; [8] 6% | [4]; at 50.0 µM -4.15% | [5]; [7] -5% | [5]; [8] 2% | [5]; at 50.0 µM 19.9%
